Measurements as given in the supplement of paper PMC11732987, “Enantioselective OTUD7B fragment discovery through chemoproteomics screening and high-throughput optimisation” (Communications Chemistry, 2025).

What was measured:
Assay in all cases: log2 ratio of Biotin-Ahx-Ub-VS probe labelling (fragment/DMSO); higher = less target engagement (more negative = stronger competition), active = hit call of the paper (q ≤ 0.05, log2 ratio ≤ -1)
Conditions in all cases: compound concentration: 200 uM; treatment time: 3 h
USP34 = USP34 (UniProt Q70CQ2)
Chain of USP34 (Q70CQ2 whole entry, the tested form may be a part): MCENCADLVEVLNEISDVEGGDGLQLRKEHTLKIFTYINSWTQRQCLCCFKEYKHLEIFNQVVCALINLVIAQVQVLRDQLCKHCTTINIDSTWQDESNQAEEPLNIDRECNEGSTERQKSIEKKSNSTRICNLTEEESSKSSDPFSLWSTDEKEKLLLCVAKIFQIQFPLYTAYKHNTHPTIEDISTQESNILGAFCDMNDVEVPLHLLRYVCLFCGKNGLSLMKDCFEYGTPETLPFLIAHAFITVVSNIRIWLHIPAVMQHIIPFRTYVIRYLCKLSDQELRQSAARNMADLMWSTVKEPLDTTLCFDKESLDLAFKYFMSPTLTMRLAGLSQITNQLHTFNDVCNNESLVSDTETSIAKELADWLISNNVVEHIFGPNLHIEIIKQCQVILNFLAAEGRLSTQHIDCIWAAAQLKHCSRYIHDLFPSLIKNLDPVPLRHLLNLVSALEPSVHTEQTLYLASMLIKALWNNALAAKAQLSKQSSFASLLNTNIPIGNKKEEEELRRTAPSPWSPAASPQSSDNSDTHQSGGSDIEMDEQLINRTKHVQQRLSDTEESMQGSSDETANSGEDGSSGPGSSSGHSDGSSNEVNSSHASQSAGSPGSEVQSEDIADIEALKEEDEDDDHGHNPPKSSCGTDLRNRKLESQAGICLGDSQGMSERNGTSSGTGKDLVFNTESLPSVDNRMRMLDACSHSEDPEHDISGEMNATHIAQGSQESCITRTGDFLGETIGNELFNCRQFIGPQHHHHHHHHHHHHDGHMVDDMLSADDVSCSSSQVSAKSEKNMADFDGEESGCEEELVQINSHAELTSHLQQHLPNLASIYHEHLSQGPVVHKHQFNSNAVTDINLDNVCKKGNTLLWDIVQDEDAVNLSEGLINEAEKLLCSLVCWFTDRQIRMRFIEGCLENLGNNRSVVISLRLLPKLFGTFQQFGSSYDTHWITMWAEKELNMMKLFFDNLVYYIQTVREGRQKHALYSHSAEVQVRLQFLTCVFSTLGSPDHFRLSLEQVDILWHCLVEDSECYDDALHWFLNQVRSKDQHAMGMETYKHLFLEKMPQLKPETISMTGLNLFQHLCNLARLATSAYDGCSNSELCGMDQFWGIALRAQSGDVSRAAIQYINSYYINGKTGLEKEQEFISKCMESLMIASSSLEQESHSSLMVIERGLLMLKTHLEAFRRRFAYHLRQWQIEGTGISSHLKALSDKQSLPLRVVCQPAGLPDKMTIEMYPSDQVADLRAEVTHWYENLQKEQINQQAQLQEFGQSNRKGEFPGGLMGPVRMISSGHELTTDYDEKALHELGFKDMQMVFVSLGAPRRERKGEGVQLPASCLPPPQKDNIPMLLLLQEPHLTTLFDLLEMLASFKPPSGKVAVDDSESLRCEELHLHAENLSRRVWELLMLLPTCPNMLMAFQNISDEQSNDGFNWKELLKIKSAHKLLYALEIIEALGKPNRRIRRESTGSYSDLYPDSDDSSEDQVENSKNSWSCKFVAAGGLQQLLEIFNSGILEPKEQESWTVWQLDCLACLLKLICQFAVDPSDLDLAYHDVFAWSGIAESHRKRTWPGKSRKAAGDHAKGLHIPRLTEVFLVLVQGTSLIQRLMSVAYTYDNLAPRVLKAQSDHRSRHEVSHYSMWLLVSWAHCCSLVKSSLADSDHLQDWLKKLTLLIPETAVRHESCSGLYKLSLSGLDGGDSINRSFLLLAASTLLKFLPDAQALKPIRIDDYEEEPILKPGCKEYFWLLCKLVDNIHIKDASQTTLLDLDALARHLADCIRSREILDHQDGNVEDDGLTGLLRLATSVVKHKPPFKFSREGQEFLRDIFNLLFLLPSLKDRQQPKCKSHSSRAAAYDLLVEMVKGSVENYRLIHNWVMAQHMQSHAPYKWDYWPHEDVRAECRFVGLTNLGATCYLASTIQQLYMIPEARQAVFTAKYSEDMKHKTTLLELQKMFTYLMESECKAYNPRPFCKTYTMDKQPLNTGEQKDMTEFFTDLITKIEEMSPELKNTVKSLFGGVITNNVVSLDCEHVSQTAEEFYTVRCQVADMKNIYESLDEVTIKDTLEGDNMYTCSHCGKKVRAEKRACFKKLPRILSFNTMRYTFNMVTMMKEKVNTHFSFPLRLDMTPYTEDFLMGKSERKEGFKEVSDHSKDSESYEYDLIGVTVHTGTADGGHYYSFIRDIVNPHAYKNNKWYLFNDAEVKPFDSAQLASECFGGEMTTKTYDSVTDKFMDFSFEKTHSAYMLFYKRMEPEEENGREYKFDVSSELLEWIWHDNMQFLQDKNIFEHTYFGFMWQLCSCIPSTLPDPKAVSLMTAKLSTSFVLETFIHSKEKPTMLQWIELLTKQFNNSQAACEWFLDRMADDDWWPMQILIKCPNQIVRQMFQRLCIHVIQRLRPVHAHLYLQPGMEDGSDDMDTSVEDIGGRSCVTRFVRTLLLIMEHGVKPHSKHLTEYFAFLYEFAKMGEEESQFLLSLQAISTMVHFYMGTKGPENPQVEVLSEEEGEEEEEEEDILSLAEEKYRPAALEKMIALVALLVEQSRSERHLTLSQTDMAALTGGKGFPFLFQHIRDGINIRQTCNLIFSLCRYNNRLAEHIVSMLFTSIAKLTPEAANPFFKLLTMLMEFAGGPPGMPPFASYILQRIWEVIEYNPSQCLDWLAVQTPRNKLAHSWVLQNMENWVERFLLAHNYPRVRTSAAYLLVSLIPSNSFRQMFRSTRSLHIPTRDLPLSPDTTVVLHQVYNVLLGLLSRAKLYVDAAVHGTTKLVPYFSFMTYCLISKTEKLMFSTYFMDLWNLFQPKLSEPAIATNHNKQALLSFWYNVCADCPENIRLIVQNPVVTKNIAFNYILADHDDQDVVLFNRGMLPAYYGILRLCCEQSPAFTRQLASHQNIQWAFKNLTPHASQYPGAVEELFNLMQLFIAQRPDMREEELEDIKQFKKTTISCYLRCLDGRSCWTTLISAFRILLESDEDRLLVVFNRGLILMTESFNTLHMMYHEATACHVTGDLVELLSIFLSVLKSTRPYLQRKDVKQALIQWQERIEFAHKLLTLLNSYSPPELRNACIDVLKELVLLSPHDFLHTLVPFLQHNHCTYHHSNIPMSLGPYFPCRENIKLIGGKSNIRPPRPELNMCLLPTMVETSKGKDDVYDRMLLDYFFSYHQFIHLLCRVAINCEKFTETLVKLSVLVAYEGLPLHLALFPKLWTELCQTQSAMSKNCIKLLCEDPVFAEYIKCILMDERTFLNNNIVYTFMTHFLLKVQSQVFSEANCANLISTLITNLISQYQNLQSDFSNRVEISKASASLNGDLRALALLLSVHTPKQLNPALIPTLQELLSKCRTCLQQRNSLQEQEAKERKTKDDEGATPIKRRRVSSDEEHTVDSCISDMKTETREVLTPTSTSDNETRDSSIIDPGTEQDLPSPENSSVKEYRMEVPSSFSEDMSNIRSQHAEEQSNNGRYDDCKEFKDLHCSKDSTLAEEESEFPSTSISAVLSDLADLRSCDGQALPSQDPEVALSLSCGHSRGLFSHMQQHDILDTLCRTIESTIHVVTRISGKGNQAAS
Method in brief: (§1)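 Labelling with Biotin-Ahx-Ub-VS (0.5 µM final, 1 h) followed a 3 h triplicate treatment of HEK293T lysate (495 µg per sample, Tris/CHAPS/IGEPAL buffer with protease inhibitors) with fragment at 200 µM or vehicle. Labelled DUBs were NeutrAvidin-enriched, digested with LysC and trypsin, and run by diaPASEF LC-MS/MS. The values, average log2 fragment/vehicle ratios by unpaired t-test, come from global-median-normalised Spectronaut label-free quantities. Proteins with ≥2 unique peptides were used.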

USP36 = target: T1, USP36 (UniProt Q9P275)
T1 sequence (whole entry): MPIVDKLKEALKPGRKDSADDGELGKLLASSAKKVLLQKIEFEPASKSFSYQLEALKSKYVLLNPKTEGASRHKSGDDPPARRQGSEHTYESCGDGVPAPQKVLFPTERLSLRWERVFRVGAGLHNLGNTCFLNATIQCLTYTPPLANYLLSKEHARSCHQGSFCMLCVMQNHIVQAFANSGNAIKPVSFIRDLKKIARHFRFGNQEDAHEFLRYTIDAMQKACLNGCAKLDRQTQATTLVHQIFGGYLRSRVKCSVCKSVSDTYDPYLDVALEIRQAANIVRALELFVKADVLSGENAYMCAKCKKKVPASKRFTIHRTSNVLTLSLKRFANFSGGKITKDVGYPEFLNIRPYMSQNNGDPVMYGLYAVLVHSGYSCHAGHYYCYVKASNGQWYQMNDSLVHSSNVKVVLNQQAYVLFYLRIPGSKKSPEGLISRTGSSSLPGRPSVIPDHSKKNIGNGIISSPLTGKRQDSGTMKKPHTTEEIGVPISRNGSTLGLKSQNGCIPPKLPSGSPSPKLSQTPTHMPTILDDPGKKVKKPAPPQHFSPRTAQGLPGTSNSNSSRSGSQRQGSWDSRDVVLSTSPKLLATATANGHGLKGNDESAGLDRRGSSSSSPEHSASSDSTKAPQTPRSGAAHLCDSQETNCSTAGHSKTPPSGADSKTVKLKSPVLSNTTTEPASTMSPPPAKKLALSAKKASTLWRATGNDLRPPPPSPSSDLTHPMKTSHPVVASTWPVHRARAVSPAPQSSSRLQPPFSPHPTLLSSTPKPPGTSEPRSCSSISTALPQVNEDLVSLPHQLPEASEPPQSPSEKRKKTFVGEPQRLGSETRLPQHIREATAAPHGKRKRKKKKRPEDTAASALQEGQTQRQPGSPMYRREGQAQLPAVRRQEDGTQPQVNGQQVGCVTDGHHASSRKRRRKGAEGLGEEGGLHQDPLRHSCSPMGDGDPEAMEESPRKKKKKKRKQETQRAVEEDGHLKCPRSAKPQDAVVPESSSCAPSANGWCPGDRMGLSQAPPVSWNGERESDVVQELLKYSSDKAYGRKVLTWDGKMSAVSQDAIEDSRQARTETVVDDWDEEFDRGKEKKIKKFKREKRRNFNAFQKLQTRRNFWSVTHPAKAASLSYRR
Method in brief: as §1

USP38 = target: T2, USP38 (UniProt Q8NB14)
T2 sequence (whole entry): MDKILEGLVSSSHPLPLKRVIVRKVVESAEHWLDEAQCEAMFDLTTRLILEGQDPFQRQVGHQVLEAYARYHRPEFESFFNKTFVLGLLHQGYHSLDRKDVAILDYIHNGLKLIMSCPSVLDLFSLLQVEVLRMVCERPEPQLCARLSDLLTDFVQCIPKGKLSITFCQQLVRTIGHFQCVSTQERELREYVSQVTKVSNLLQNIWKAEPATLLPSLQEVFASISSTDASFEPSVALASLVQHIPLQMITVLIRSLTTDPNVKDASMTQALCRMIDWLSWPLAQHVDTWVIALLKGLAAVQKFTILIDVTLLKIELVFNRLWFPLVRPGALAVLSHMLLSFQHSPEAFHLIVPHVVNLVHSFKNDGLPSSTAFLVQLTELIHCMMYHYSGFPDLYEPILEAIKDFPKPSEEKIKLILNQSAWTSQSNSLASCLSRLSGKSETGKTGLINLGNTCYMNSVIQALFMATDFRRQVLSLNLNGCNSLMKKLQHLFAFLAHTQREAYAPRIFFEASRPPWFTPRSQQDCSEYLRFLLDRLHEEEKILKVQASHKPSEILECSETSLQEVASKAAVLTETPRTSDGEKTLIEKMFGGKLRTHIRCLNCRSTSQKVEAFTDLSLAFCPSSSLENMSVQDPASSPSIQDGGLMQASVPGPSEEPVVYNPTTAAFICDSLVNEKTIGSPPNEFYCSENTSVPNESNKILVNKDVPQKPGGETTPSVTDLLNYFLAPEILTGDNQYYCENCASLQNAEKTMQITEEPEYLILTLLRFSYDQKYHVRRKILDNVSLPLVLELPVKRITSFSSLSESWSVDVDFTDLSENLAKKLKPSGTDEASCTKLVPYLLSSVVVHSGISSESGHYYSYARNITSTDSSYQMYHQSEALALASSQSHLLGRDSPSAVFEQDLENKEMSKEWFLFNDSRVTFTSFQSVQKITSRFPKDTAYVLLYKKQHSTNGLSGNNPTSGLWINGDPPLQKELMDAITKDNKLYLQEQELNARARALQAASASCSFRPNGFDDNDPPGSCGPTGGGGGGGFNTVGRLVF
Method in brief: as §1

USP39 = target: T3, USP39 (UniProt Q53GS9)
T3 sequence (whole entry): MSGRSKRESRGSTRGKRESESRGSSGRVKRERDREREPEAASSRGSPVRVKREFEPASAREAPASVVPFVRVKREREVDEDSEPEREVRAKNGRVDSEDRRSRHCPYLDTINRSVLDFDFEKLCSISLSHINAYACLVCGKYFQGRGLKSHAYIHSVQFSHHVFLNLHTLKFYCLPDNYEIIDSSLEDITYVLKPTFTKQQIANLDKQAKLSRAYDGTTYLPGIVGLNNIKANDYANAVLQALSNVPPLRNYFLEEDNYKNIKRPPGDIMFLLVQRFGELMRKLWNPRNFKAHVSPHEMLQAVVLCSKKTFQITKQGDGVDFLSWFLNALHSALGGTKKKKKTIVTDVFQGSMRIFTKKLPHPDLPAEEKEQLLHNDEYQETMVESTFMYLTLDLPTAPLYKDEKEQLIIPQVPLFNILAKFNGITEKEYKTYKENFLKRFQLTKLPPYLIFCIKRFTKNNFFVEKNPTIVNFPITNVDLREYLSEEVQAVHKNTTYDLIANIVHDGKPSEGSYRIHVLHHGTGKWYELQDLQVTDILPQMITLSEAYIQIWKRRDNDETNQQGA
Method in brief: as §1

USP4 = target: T4, USP4 (UniProt Q13107)
T4 sequence (whole entry): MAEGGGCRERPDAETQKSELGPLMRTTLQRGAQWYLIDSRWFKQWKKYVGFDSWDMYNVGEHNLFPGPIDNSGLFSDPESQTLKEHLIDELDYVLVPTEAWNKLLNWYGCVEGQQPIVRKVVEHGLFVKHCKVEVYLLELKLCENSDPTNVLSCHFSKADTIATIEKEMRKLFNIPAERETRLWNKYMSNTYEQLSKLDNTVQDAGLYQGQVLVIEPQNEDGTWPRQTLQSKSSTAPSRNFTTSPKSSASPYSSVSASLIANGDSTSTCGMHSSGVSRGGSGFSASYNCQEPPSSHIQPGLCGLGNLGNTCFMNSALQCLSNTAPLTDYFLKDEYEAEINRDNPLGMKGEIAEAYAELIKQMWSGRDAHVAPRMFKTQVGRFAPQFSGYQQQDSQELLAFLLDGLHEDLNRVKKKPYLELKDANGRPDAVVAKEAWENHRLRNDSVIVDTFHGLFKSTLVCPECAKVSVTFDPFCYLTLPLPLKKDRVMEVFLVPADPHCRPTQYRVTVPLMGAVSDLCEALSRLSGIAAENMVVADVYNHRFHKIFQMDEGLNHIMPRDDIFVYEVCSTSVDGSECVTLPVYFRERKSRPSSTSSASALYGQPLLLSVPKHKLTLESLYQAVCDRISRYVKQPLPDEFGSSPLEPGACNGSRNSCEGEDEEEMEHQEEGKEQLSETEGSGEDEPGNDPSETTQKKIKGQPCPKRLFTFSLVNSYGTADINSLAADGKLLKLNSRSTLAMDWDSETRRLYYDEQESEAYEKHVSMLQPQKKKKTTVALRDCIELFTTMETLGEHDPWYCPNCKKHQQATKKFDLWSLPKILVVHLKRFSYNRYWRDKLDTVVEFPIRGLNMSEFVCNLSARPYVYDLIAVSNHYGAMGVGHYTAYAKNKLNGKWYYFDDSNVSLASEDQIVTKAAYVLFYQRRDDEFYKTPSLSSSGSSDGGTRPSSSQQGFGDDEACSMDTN
Method in brief: as §1

Measured: log2 ratio of Biotin-Ahx-Ub-VS probe labelling

Cc1ccn2cc(CNC(=O)CCl)nc2c1.Cl
inactive: USP34 -0.192 | USP36 -0.029 | USP38 -0.0421 | USP39 0.0111 | USP4 0.0609
